Source: PubChem BioAssay AID720513 (Broad Institute, 2013)
Screen size: about 2,100 compounds; about 480 (23%) were called active. About 5% were inconclusive and are not listed.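 Rule for the calls: active = fitted curve reaches 40% activation at or below the top valid concentration, in every replicate test; inconclusive = replicate tests disagree on the call; inactive = the rest, including activity in the opposite direction.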 A selection follows. Potency and affinity values are given separately.

test: activators raising PGC1a acetylation in cells, dose response, cell-based, cherry-picked samples, set 6 (AID 720513); details: U2OS PGC1a acetylation AlphaLISA, overnight, 0 = neutral, -100 = inhibitor control; series mostly up to 19.5 µM; activation (acetylation increase): at the top concentration;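 note: cells made to overexpress flag tagged PGC1a plus GCN5 acetyltransferase by viral infection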

Activation (acetylation increase), inactive:
CN(C)C(=O)C[C@H]1CC[C@@H](NC(=O)C2CCC2)[C@H](CO)O1 -23.8%
COCCOc1ccc(C(F)(F)F)cc1NC(=O)CN1C(=O)NC2(CCCc3ccccc32)C1=O (stereo unspecified) -4.64%
CCOC(=O)c1[nH]c(C)c(C(=O)Nc2cc(Cl)ccc2C)c1C -1.9%
CCOC(=O)c1[nH]c2ccc(OC)cc2c1NC(=O)c1ccc2c(c1)OCO2 -3.22%
O=c1c2c(nc3c(-c4ccc(Cl)cc4)c[nH]n13)CCCC2 -8.3%
CC(C)(O)c1cc(=O)sc2nc3ccccc3n12 12.9%
O=C(NC1CCCC1)C(c1ccccc1)N(Cc1ccc(F)cc1)C(=O)c1csnn1 (stereo unspecified) 22.9%
O=C(NC1CCCC1)C(c1ccncc1)N(Cc1ccccc1F)C(=O)c1csnn1 (stereo unspecified) -10.3%
C[C@@H]1CN([C@@H](C)CO)C(=O)CCCn2cc(nn2)CO[C@H]1CN(C)C(=O)Cc1ccccc1 8.97%
C[C@@H]1CN([C@H](C)CO)C(=O)c2cccc(NC(=O)Nc3cccc4ccccc34)c2O[C@H]1CN(C)S(C)(=O)=O 6.73%
CC(=O)N(C)C[C@H]1Oc2ncc(C#CCc3ccccc3)cc2C(=O)N([C@@H](C)CO)C[C@H]1C 5.97%
CCn1c(=N)n(CC(=O)c2ccc(OC)c(OC)c2)c2ccccc21 5.92%
CC(=O)Oc1ccc(-c2csnn2)cc1 0.471%
CCCNC(=O)CN(C)C(=O)c1n[nH]c2ccccc12 18.4%
O=c1[nH]c(=O)c2[nH]c(=S)[nH]c2[nH]1 -1.47%
CC(C)c1ccc(NC(=O)c2n[nH]c(=O)c3ccccc23)cc1 1.85%
COc1ccc2nc3cc(Cl)ccc3c(Nc3cc(CN4CCCC4)c(O)c(CN4CCCC4)c3)c2n1 -57.3%
Cc1noc(C)c1NC(=O)Nc1ccc2c(c1)C(=O)N([C@H](C)CO)C[C@@H](C)[C@@H](CN(C)S(=O)(=O)c1ccc(F)cc1)OCCCC[C@@H](C)O2 34.8%
CCCCC(=O)NCCc1cc2c(OC)ccc(OC)c2[nH]c1=O 20.3%
COc1cc2[nH]c(=O)n(CCCC(=O)NCCc3ccccc3)c(=O)c2cc1OC -2.35%
COc1cccc(NC(=O)CN(C)C(=O)CNC(=O)c2ccccc2F)c1 2.56%
Cn1nnnc1SCC(=O)NCc1cccc(C(=O)O)c1 -38.1% [at 10 µM]
CCCN(C)C[C@H]1Oc2cc(C#C[C@@H](C)O)ccc2S(=O)(=O)N([C@@H](C)CO)C[C@H]1C -11.5%
CCn1cc([N+](=O)[O-])c(C(=O)NCc2ccc3c(c2)OCO3)n1 -0.458%
Cc1ccc(CNC(=O)CCS(=O)(=O)c2cc3c(cc2Cl)NC(=O)CO3)cc1 18%
COC(=O)c1ccccc1N(C)S(=O)(=O)c1cc2c(cc1C)OCC(=O)N2 -12.3%
COc1ccc(C2c3c(-c4ccccc4O)n[nH]c3C(=O)N2CCc2ccc(OC)c(OC)c2)cc1 (stereo unspecified) 4.33%
C#CCN(C[C@@H]1[C@@H](OC(=O)NCc2ccccc2F)[C@@H](OC(=O)NCc2ccccc2F)Cn2c(=O)ccc(=O)n21)S(=O)(=O)c1ccc(C)cc1 -98.8%
COc1ccc2c(c1)c(CC(=O)OCC(N)=O)c(C)n2C(=O)c1ccc(Cl)cc1 31.9%
COc1ccc([N+](=O)[O-])c(S(=O)(=O)c2ccc(Cl)cc2)n1 -85.4%
CN(C)C(=O)C[C@H]1C[C@@H]2c3cc(NC(=O)C4CCOCC4)ccc3O[C@@H]2[C@H](CO)O1 30.3%
C[C@H](NC(=O)C[C@H]1C[C@@H]2c3cc(NC(=O)Nc4ccc(C(F)(F)F)cc4)ccc3O[C@@H]2[C@@H](CO)O1)c1ccccc1 -4.02%
N#Cc1cccc(C#N)c1NCC1CCCO1 (stereo unspecified) 13.6%
COCC#Cc1cnc2c(c1)C(=O)N([C@H](C)CO)C[C@@H](C)[C@@H](CN(C)C(=O)c1cccnc1)O2 4.29%
CC1=C(C(N)=O)C(c2ccccc2)n2nc(-c3ccncc3)nc2N1 (stereo unspecified) 36.6%
CCN(CC)C(=O)c1sc(NC(=O)c2ccncc2)c(C(=O)OC)c1C -4.98%
CC(=O)Nc1ccc(NS(=O)(=O)c2ccc(C)cc2)cc1[N+](=O)[O-] 33.2% [at 10 µM]
Cc1nn(CC(=O)Nc2ccc(C(C)C)cc2)c(C)c1[N+](=O)[O-] -5.82%
COc1ccc(OC)c(CN2CCN(C(=O)c3ccc(NS(=O)(=O)c4cccc([N+](=O)[O-])c4)cc3)CC2)c1 2.19%
COc1ccc(OC)c(N(CC(=O)Nc2ccccc2)S(C)(=O)=O)c1 27.7%
COc1ccc(NC(=O)CN(C)C(=O)c2cnc(Cl)c(Cl)c2)cc1 12.1%
CC(=O)Nc1cccc(OCC(=O)Nc2ccccc2)c1 -3.78%
CC(C)Cc1nnc(NC(=O)c2cc3c(s2)CCC3)s1 5.75%
C[C@@H]1CN([C@@H](C)CO)C(=O)c2cc(NC(=O)Nc3cccc4ccccc34)ccc2O[C@@H](C)CCCCO[C@H]1CN(C)C(=O)NC1CCCCC1 22.3%
N#Cc1ccc(C(c2ccc(C#N)cc2)n2cncn2)cc1 2.17%
N#Cc1c(C#N)c(O)c2ccccc2c1O 15%
OC[C@@H]1CN(Cc2ccccc2)C[C@H](n2cnc3c(NCc4ccc(F)cc4)ncnc32)O1 0.342%
O=C(COc1ccc(Cl)cc1Cl)NCCCN1CCOCC1 8.53%
COc1cc(NS(=O)(=O)c2ccc(N)cc2)nc(OC)n1 17.8%
CN(C)S(=O)(=O)c1ccc(N2CCCC2)c(C(=O)NCc2cccc(C(F)(F)F)c2)c1 4.68%
COc1ccc(NC(=O)N[C@@H]2CC[C@H](CCn3cc(-c4ccccc4F)nn3)O[C@H]2CO)cc1 19%
COc1ccccc1C1c2c(C)nn(-c3ccccc3)c2NC(=O)C1NC(=O)c1ccccc1 (stereo unspecified) -23.3%
Cn1cnnc1Sc1ccc(/C=C/C(=O)c2ccc(O)cc2)cc1[N+](=O)[O-] -94.3%
O=C(Nc1ccc(F)cc1)c1ccccc1 22.9%
O=C(Nc1ccc(F)cc1)N1CCCCN2[C@H](CO)[C@H](c3ccc(C#Cc4ccccc4)cc3)[C@H]2C1 -84.6%
CC(C)NC(=O)N(C)C[C@H]1OCCCC[C@@H](C)Oc2ccc(NC(=O)CCCN(C)C)cc2C(=O)N([C@@H](C)CO)C[C@@H]1C -5%
C[C@@H]1CN([C@@H](C)CO)C(=O)CCCn2cc(nn2)CO[C@H]1CN(C)Cc1ccncc1 8.73% [at 21 µM]
CCCCN(C(=O)CCC(=O)Nc1cc(C)on1)C(C(=O)NC1CCCC1)c1ccc(OC)cc1 (stereo unspecified) -10.7%
C#CC(=O)N(c1ccc(OC)c(OC)c1)C(C(=O)NC1CCCC1)c1cccs1 (stereo unspecified) -99.1%
C#CC(=O)N(c1ccc(OC)cc1OC)C(C(=O)NC1CCCC1)c1cccs1 (stereo unspecified) -106%
COc1ccc(N2C(=O)CC2(/C=C/c2ccccc2OC)C(=O)NC2CCCC2)cc1 (stereo unspecified) 20.7%
CCCC(C(=O)NC(C)(C)C)N(Cc1ccc(F)cc1)C(=O)c1snc(C(N)=O)c1N (stereo unspecified) -19.4%
O=C(NC1CCCCC1)C(c1ccc2ncccc2c1)N(Cc1ccc2c(c1)OCO2)C(=O)c1ccc2c(c1)OCCO2 (stereo unspecified) 9.19%
C#CC(=O)N(c1cccc(OC)c1)C(C(=O)NC1CCCC1)c1cccs1 (stereo unspecified) -104%
CC12CC(c3ccccc3O1)N(C(=O)c1ccc(Br)o1)C(=O)N2c1ccccc1 (stereo unspecified) -8.31%
CCCOc1ccccc1-n1sc2c(c1=S)-c1cc(OC)cc3c1N(C(=O)C3=O)C2(C)C -46.2%
COc1cccc(-c2nn(-c3ccccc3)cc2CN(C)C(C)c2ccncn2)c1 (stereo unspecified) 15.7%
Cc1c(NC(=O)c2ccccc2NS(=O)(=O)c2ccc(Br)cc2)c(=O)n(-c2ccccc2)n1C -8.93%
CCOC(=O)C1=C(NC(=O)c2ccc(Br)o2)Nc2ccccc2N=C1 31.5%
CCCNC(=O)N(C)C[C@H]1Oc2cc(C#CC(C)C)ccc2S(=O)(=O)N([C@@H](C)CO)C[C@H]1C 0.778%
CC(C)C#Cc1cnc2c(c1)C(=O)N([C@H](C)CO)C[C@H](C)[C@H](CN(C)C(=O)CN1CCOCC1)O2 23.2%
Cc1cc(-c2ccc(Cl)cc2)n2ncnc2n1 -15.3%
CO[C@@H]1CN(C)C(=O)c2cc(NC(C)=O)ccc2OC[C@H](C)N(C(=O)c2cccnc2)C[C@H]1C -7.97%
COc1ccc(C2c3c(oc4ccccc4c3=O)C(=O)N2CCN2CCOCC2)cc1OC (stereo unspecified) 6.79%
CCOc1ccc2c(c1)C(C)=CC(C)(C)N2S(=O)(=O)c1ccc(NC(C)=O)cc1 8.98%
Cn1cnc(S(=O)(=O)N2C[C@@H](O)COC[C@H]3O[C@H](CC(=O)NCc4cc(F)cc(F)c4)CC[C@@H]32)c1 17.1%
CCn1c(COc2ccc(=O)n(-c3ccccc3)n2)nnc1SCc1ccc(C)cc1 26.3%
O=S(=O)(Nc1nc2c(s1)CCCC2)c1ccc(F)cc1 16.7%
CC(C)(C)Cc1nnc(NS(=O)(=O)c2ccc(F)cc2)s1 20.2%
CC(C)CC#Cc1ccc2c(c1)O[C@@H](CN(C)C)[C@H](C)CN([C@@H](C)CO)S2(=O)=O 13.1%
Cn1ccc2cc(OCc3ccccc3)ccc21 11%
N=c1sccn1CC(=O)Nc1ccccc1Sc1ccccc1 -28.5%
COC(=O)c1c(C)oc(C)c1S(=O)(=O)Nc1ccccc1 -8.61%
Cc1cc(C)c(S(=O)(=O)N2CC=C(c3ccccc3)CC2)c(C)c1 36.4%
CCCCCCNC(=O)c1ncn[nH]1 -9.03%
O=C(N[C@@H]1CC[C@@H](CCNS(=O)(=O)c2ccccc2Cl)O[C@@H]1CO)c1ccc(F)cc1 2.33%
N=C1C(c2nc3ccccc3s2)=C(O)CN1NC(=O)c1ccc([N+](=O)[O-])cc1 31.2%
O=C(Nc1ccc(OC(=O)c2ccccc2)c(-c2nc3ccccc3s2)c1)c1ccccc1 8.72%
O=C(NCC1CCCO1)c1cc2c([nH]c3ccccc32)c(-c2cccc(Cl)c2)n1 (stereo unspecified) 40%
CNC[C@@H]1OCCCC[C@@H](C)Oc2ccc(NS(=O)(=O)c3ccc(C)cc3)cc2C(=O)N([C@H](C)CO)C[C@@H]1C 15.5%
COc1cc(Cl)c(S(=O)(=O)N2CC(C)OC(C)C2)cc1Cl (stereo unspecified) 26.5%
